Bioassay records as filed in PubChem.
NRP1-CendR mod – alters CendR peptide binding to human NRP-1. O14786. FAM-RPARPAR peptide binding to NRP-1, fluorescence polarization. inhibition, % at 25 µM. hit rate 0.85% among 360,000. AID 602438;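 active = inhibition or corrected inhibition above about 18%, plus a signal ratio from 0.5 to 1.5, limit read from the data, passing the limit was not always enough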
PKA-R1A act – activates the PKA-R1A holoenzyme complex. PKA-R1A dissociation, Cy5-IP20 fluorescence polarization; scaled: DMSO 0%, 113 µM cGMP 100%. activation, % at 11.4 µM. hit rate 0.083% among 340,000. AID 504707;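 active = percent activation above the mean of all tested compounds plus 3 SD, cut at about 19% in these data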;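 also: higher means more PKAc released from R1A so a rise in polarization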
ATG4B inhibitor – inhibitors of human ATG4B cysteine protease | Q9Y4P1 | inhibition, % at 8.33 µM | hit rate 0.51% among 340,000 | ATG4B cleavage of LC3-PLA2, NBD-HPC fluorescence, 1 h; in the data active = inhibition above about 40%
PKA-R2B act – activators of human PKA-R2B complex; AID 504700; PKA-R2B holoenzyme dissociation, Cy5-IP20 fluorescence polarization; R2B truncated from residue 108, S112A mutant; 0% DMSO only, 100% 113 µM cGMP; P22694+P31323; hit rate 0.079% among 340,000; activation, % at 11.4 µM;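 active = activation above a cutoff set at the mean over all compounds plus 3 SD, cut at about 18% in these data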;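 also: higher means more holoenzyme dissociation and a rise in polarization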
Target sequence (P31323 whole entry, looked up, other chains not shown, the tested form may be a part): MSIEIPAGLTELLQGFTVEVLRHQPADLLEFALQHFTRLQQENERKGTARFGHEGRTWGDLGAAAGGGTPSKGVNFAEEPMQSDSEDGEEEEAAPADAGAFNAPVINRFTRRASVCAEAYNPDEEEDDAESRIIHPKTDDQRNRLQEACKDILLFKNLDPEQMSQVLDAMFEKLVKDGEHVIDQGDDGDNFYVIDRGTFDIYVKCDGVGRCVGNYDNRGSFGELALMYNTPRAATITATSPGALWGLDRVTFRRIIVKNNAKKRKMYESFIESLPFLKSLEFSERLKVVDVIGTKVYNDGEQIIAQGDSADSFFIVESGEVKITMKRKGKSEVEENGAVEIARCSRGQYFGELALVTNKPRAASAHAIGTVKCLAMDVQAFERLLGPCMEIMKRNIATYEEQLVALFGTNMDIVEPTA
VLA-4 inh – inhibition in a human VLA-4 binding assay; P13612; VLA-4 expressing cells, ligand binding flow cytometry; inhibition, % (about 7 µM as worked out from the volumes in the protocol); hit rate 0.2% among 330,000; in the data active = inhibition above about 50%
* hit, by the source's call; . = no result given. Only some compounds are listed: those with a hit (about 1.6% of all), similar ones and a draw of the others.

SMILES	NRP1-CendR mod	PKA-R1A act	ATG4B inhibitor	PKA-R2B act	VLA-4 inh
Cc1ccc(C(=O)NCC(=O)Nc2ccccc2C)o1	23*	7	.	3	.
COC(=O)C(C)Sc1nnc(SC(C)C(=O)OC)s1 (stereo not drawn)	36*	-3	-4	-11	2
CCC(CC)c1nnc(NC(=O)c2cccc(S(=O)(=O)N3CCOCC3)c2)s1	26*	-7	-9	-1	-1
CCN(CC)CCCN1C=C2C(=O)C(C)(OC(=O)C3CCCC3)C(=O)C(c3ccccc3)=C2C=C1CCCC(=O)OC (stereo not drawn)	36*	-14	-5	-21	17
CC(/C=C/C(=O)c1ccc(C)cc1)=C\c1ccccc1	5	6	6	5	9
Cc1cc(C)nc(N/N=C/c2ccccc2Cl)n1	-4	.	-4	.	-2
CCOc1cc2c(C#N)c(N3CCCC3)nc(N)c2c(N)n1	4	6	-6	-2	0
O=C1c2cccc(O)c2C(=O)c2c(O)cccc21	.	.	.	.	8
CSc1nnc(-c2ccco2)c(-c2ccco2)n1	29*	2	-1	1	6
CC1(C(=O)Nc2ccc3ccccc3c2)CCC(=O)N1CCCn1ccnc1 (stereo not drawn)	10	.	.	.	.
COc1ccc(C(=O)N2CCC(C(=O)Nc3ccccc3C)CC2)cc1OC	19	-12	2	-9	0
CC(C(=O)N1CCN(c2ccc(Cl)cc2)CC1)c1ncc(C(F)(F)F)cc1Cl (stereo not drawn)	47*	-15	-6	0	-2
CC(/C=N\NC(=O)c1cccnc1)c1ccccc1 (stereo not drawn)	33*	-4	-2	-2	8
CC1CCC/C(=N\NC(=O)c2ccncc2)C1 (stereo not drawn)	30*	-2	10	3	-6
Cc1c(C)n2c(SCC(=O)N3CCC(C)CC3)nnc2[nH]c1=O	24*	-7	-4	-10	0
O=C(N/N=C/c1ccncc1)NC12CC3CC(CC(C3)C1)C2	7	7	-10	4	-4
O=C(Nc1ccc(Cl)cc1)Nc1nnc(-c2ccncc2)s1	-28	-7	-3	-14	18
Cc1cnc(C=NNC(N)=S)c2cccc(N)c12	26*	-3	-8	-1	.
COc1ccc(CCNC(=O)c2c(O)c3cccc4c3n(c2=O)CC4)cc1OC	44*	-4	9	-7	7
O=C(O)C1CCN(C(=O)c2ccc(Cl)cc2)CC1	25*	-8	-4	-1	1
COC(=O)C(NC(=O)CCC(=O)N[C@@H](C(=O)OC)c1ccccc1)c1ccccc1 (stereo partly drawn)	25*	0	-7	-5	-19
Cc1csc(NC(=O)c2ccccc2[N+](=O)[O-])n1	6	-1	-3	7	-1
COc1ccc(C2/C=C\CN(C(=O)C3CCCCC3)CC(=O)N2Cc2ccc(F)cc2)cc1 (stereo not drawn)	34*	-3	-7	-6	.
Cc1nn(-c2cc(N3CCOCC3)ccc2[N+](=O)[O-])c(=O)c2ccccc12	6	-5	-2	-6	-6
COC(=O)CSc1nnc(-c2ccc(OC)c(OC)c2)o1	-1	7	9	5	1
SMILES	NRP1-CendR mod	PKA-R1A act	ATG4B inhibitor	PKA-R2B act	VLA-4 inh
CCOC(=O)c1c2ccc(OCC(=O)NN)cc2n2ccccc12	26*	-10	-13	-10	11
Cc1cc(C)n(-c2nnc3n2N=C(c2c[nH]c4ccccc24)CS3)n1	23*	-4	-18	-7	7
COCCNC(=O)C1CC(c2ccc(F)cc2)=NO1 (stereo not drawn)	9	6	-9	-12	0
CN1CCN(/N=C/c2c3ccccc3c(Cl)c3ccccc23)CC1	4	-7	7	-9	57*
COCCN1C(=O)/C(=C2/C(=O)N(CC(=O)Nc3ccccc3Cl)c3ccccc32)SC1=S	28*	-17	1	-15	-8
C=CCNC(=O)C1CC2Cn3c(nc4cc5ccccc5cc43)C2N1C (stereo not drawn)	19*	6	-12	-1	-2
O=C(NC1CCCC1)c1cc(S(=O)(=O)N2CCCC2)ccc1Cl	16	0	8	-6	13
Cc1cccc([C@@H]2[C@@H]3C(=O)N(Cc4ccccc4)C(=O)[C@@H]3[C@]3(Cc4ccc(Cl)cc4)C(=O)N(c4cccc(Br)c4)C(=O)N23)c1	-5	-10	-2	3	-2
CC(Cc1ccccn1)NC(=O)c1ccc(OC2CCN(Cc3ccccn3)CC2)cc1 (stereo not drawn)	6	-1	3	-7	-7
Cc1ccc(-c2nc(-c3ccncc3)no2)cc1	3	-17	-1	-2	-14
C=C1C[C@@H]2C[C@@H]2CN(S(=O)(=O)c2ccc(C)cc2)[C@@H]1COCc1ccccc1	2	.	.	.	.
Cc1cccc(C(=O)O/N=C(\N)Cc2cccc3ccccc23)c1	4	-5	46*	-5	-4
Cc1nn(S(=O)(=O)c2ccc(C(C)C)cc2)c(C)c1S(=O)(=O)N1CCOCC1	1	-8	-7	1	5
NC(=O)NN=C1C2CCCC1C(c1ccccc1)NC2c1ccccc1 (stereo not drawn)	45*	-14	21	-1	-9
Nc1cc(C(=O)O)c(N)c2c1C(=O)c1ccccc1C2=O	57*	-14	-8	-22	-6
COc1ccccc1NS(=O)(=O)c1cc(-c2cnc(C3CC3)o2)ccc1C	22*	0	-9	-1	9
CCOC(=O)Cc1cnc(NC(=O)NC(C(=O)OCC)(c2ccccc2)C(F)(F)F)s1 (stereo not drawn)	37*	-2	-1	0	-6
CNc1nc(Nc2ccc(C)cc2C)c2sccc2n1	7	.	.	.	.
COc1ccccc1CCNC(=O)Cn1c(=O)oc2ccccc21	20	-8	2	-9	18
CCCNC(=O)C1(C)CCN(C(=O)c2ccc(C)c(F)c2)C1 (stereo not drawn)	-3	.	.	.	.
COc1cccc(NC(=O)CN(C)C(=O)CN2C(=O)NC(C)(c3ccc(C)cc3)C2=O)c1 (stereo not drawn)	19*	-3	-15	-2	4
O=C(COC(=O)/C=C/c1ccco1)NCCc1ccccc1	-9	-5	-2	-5	7
COC(=O)[C@]12CCCCC=C1N(CCC1=CCCCC1)C(=O)[C@H](CC(=O)N1CCN(C(=O)c3ccco3)CC1)C2	3	.	.	.	.
O=C(CCC(=O)c1cccs1)NNC(=O)c1cccc(Cl)c1	-5	-5	-4	2	1
Cc1ccc(NC2=C(Cl)C(=O)c3ccccc3C2=O)cc1	12	-6	15	-9	21
CCOC(=O)C1(Cc2cccc(F)c2)CCN(Cc2ccon2)CC1	30*	.	-7	.	5
CCCc1nc2c(C)cc(Br)cn2c1Cc1ccccc1C(F)(F)F	-17	.	.	.	.
